Reference: PubChem BioAssay (NCI)
About 79,000 compounds went through this panel and 15% of them were active in at least one assay; those are over-represented in the sample as a whole. Active and inactive are the calls of the source. No stated cut-off is given here; in the data, active means growth inhibition above about 70%; inactive means the rest.

Legend:
[1] = NCI Yeast Anticancer Drug Screen. Data for the rad52 strain (AID 147);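 further: 0% = growth of vehicle-treated control cultures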; details: S. cerevisiae rad52 mutant growth inhibition, stronger effect = higher value
Method in brief: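 The repair-mutant yeast strain was incubated with compounds, then growth was read and inhibition derived relative to vehicle.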

[2] = NCI Yeast Anticancer Drug Screen. Data for the wt1 strain (AID 149);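 further: 0% = growth of vehicle-treated wt1 cultures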; details: S. cerevisiae wt1 strain (SPY 50644) growth inhibition, stronger effect = higher value
Method in brief: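 wt1 yeast, compound-treated; % growth inhibition vs vehicle control.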

[3] = NCI Yeast Anticancer Drug Screen. Data for the rad50EPP+ strain (AID 151);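 further: 0% = growth of vehicle-treated control cultures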; details: S. cerevisiae rad50 mutant strain, stronger effect = higher value
Method in brief: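 Vehicle-normalised growth inhibition; rad50EPP+ yeast strain, altered in DNA damage repair, compound-treated.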

[4] = NCI Yeast Anticancer Drug Screen. Data for the mgt1 strain (AID 153); details: S. cerevisiae mgt1 mutant growth inhibition, stronger effect = higher value
Method in brief: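 Vehicle-normalized growth inhibition is determined in mgt1 yeast, a strain selected for a defined alteration in DNA repair or cell cycle control.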

[5] = NCI Yeast Anticancer Drug Screen. Data for the rad50 strain (AID 155);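 further: 0% = growth of vehicle-only cultures of the same strain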; details: S. cerevisiae rad50 strain growth inhibition, stronger effect = higher value
Method in brief: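 Genetically altered yeast (DNA repair pathway); compound treatment; growth inhibition vs vehicle ctrl.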

[6] = NCI Yeast Anticancer Drug Screen. Data for the mec2-1 strain (AID 157); details: S. cerevisiae mec2-1 strain, stronger effect = higher value
Method in brief: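 Mutant yeast (mec2-1) grown with compound; growth inhibition relative to vehicle control reported.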

[7] = NCI Yeast Anticancer Drug Screen. Data for the rad14 strain (AID 159);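 further: 0% = growth of vehicle-treated control cultures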; details: S. cerevisiae rad14 strain growth inhibition, stronger effect = higher value
Method in brief: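 Test compounds were applied to a repair-deficient yeast strain. Its growth was then compared with that of cultures given vehicle alone, and inhibition was expressed relative to those controls.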

[8] = NCI Yeast Anticancer Drug Screen. Data for the CLN2oe strain (AID 163);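 further: 0% = growth of vehicle-only control cultures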; details: S. cerevisiae CLN2oe strain, stronger effect = higher value
Method in brief: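 Compounds are applied to yeast harbouring a defined cell-cycle control change; reduced growth compared with vehicle-treated controls gives the value.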

[9] = NCI Yeast Anticancer Drug Screen. Data for the cln2 rad14 strain (AID 165);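 further: 0% = growth equal to vehicle treated cultures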; details: S. cerevisiae cln2 rad14 strain, stronger effect = higher value
Method in brief: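 Readout is yeast growth inhibition versus vehicle-treated controls, using a strain with cln2 and rad14 alterations exposed to compound.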

[10] = NCI Yeast Anticancer Drug Screen. Data for the bub3 strain (AID 167); details: S. cerevisiae bub3 mutant strain, stronger effect = higher value
Method in brief: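 Yeast carrying a defined mutation is treated with each compound, and growth is compared with that of vehicle-exposed cells to give inhibition.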

[11] = NCI Yeast Anticancer Drug Screen. Data for the wt2 strain (AID 169);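 further: 0% = growth of vehicle-treated yeast cultures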; details: S. cerevisiae wt2 strain growth inhibition, stronger effect = higher value
Method in brief: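 Against vehicle-treated controls, the growth of yeast exposed to each compound was compared, and the inhibition was recorded.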

[12] = NCI Yeast Anticancer Drug Screen. Data for the mlh1 strain (AID 171);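 further: 0% = growth of vehicle-treated control cultures of the same strain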; details: S. cerevisiae mlh1 strain growth inhibition, stronger effect = higher value
Method in brief: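 Measured: yeast growth. Reference: vehicle-treated controls. Organism: strain with a defined alteration affecting DNA damage repair or cell cycle control, treated with compound.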

[13] = NCI Yeast Anticancer Drug Screen. Data for the sgs1 strain (AID 173);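 further: 0% = growth of vehicle-only control cultures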; details: S. cerevisiae sgs1 mutant, stronger effect = higher value
Method in brief: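 Each compound was added to cultures of the altered yeast strain. Growth was recorded, and inhibition was derived by comparison with vehicle controls.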

[14] = NCI Yeast Anticancer Drug Screen. Data for the rad18 strain (AID 177); details: S. cerevisiae rad18 mutant growth inhibition, stronger effect = higher value
Method in brief: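 Vehicle-treated cultures served as the baseline for scoring compound-induced growth inhibition in DNA-repair-mutant yeast.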

[15] = NCI Yeast Anticancer Drug Screen. Data for the sgs1 mgt1 strain (AID 161);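 further: 0% = growth of cultures given vehicle only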; details: S. cerevisiae sgs1 mgt1 strain, stronger effect = higher value
Method in brief: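 Percent growth inhibition was derived by comparing compound-exposed mutant yeast with vehicle-exposed cultures. The strain carries alterations in DNA damage repair.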

[16] = NCI Yeast Anticancer Drug Screen. Data for the mlh1 rad18 strain (AID 175); details: S. cerevisiae mlh1 rad18 strain growth inhibition, stronger effect = higher value
Method in brief: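 Genetically defined yeast (DNA repair-deficient) exposed to compounds; growth inhibition determined relative to vehicle.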

[17] = at 5.0 µM (retest, dose inferred, filed as 0.5)
[18] = at 50.0 µM (retest, dose inferred, filed as 5.0)

Measured: growth inhibition

COc1ccc(C(OCC2OC(n3cnc4c(=O)n(Cc5ccccc5[N+](=O)[O-])nnc43)C(O)C2O)(c2ccccc2)c2ccc(OC)cc2)cc1 (stereo not given)
inactive: [1]; at 1.2 µM 12% | [1]; at 3.7 µM 16% | [1]; at 11.0 µM 18% | [1]; at 33.0 µM 19% | [1]; at 100.0 µM 15% | [2]; at 1.2 µM -18% | [2]; at 3.7 µM -11% | [2]; at 11.0 µM -2% | [2]; at 33.0 µM -4% | [2]; at 100.0 µM -2% | [3]; at 1.2 µM 8% | [3]; at 3.7 µM 8% | [3]; at 11.0 µM -5% | [3]; at 33.0 µM -7% | [3]; at 100.0 µM -15% | [4]; at 1.2 µM 9% | [4]; at 3.7 µM 5% | [4]; at 11.0 µM 20% | [4]; at 33.0 µM 25% | [4]; at 100.0 µM 20% | [5]; at 1.2 µM 22% | [5]; at 3.7 µM 24% | [5]; [17] 17% | [5]; at 11.0 µM 26% | [5]; at 33.0 µM 18% | [5]; [18] 35% | [5]; at 100.0 µM 17% | [6]; at 1.2 µM 14% | [6]; at 3.7 µM 13% | [6]; [17] 14% | [6]; at 11.0 µM 15% | [6]; at 33.0 µM 22% | [6]; [18] 33% | [6]; at 100.0 µM 9% | [7]; at 1.2 µM -23% | [7]; at 3.7 µM -22% | [7]; at 11.0 µM -25% | [7]; at 33.0 µM -28% | [7]; at 100.0 µM -31% | [8]; at 1.2 µM 9% | [8]; at 3.7 µM -4% | [8]; at 11.0 µM -7% | [8]; at 33.0 µM 11% | [8]; at 100.0 µM -3% | [9]; [17] 2% | [10]; at 1.2 µM 32% | [10]; at 3.7 µM 26% | [10]; [17] 7% | [10]; at 11.0 µM 23% | [10]; at 33.0 µM 26% | [10]; at 100.0 µM 14% | [11]; at 1.2 µM 1% | [11]; at 3.7 µM -4% | [11]; at 11.0 µM 6% | [11]; at 33.0 µM 13% | [11]; at 100.0 µM 6% | [12]; at 1.2 µM -8% | [12]; at 3.7 µM -2% | [12]; at 11.0 µM -2% | [12]; at 33.0 µM 3% | [12]; at 100.0 µM -4% | [13]; at 1.2 µM -10% | [13]; at 3.7 µM -20% | [13]; at 11.0 µM -10% | [13]; at 33.0 µM -5% | [13]; at 100.0 µM 8% | [14]; at 1.2 µM 28% | [14]; at 3.7 µM 27% | [14]; at 11.0 µM 33% | [14]; at 33.0 µM 37% | [14]; at 100.0 µM 32%
active: [5]; at 50.0 µM 89.2% | [6]; at 50.0 µM 91.4% | [9]; [18] 88% | [9]; at 50.0 µM 88.7% | [10]; [18] 96% | [10]; at 50.0 µM 89.4%

Cc1cccc(C)c1NC(=O)C(C#N)C1=C(Cl)C(=O)c2ccccc2C1=O (stereo not given)
inactive: [1]; at 1.2 µM -43% | [1]; at 3.7 µM 46% | [2]; at 1.2 µM -24% | [2]; at 3.7 µM 24% | [3]; at 1.2 µM 14% | [3]; at 3.7 µM 67% | [4]; at 1.2 µM -4% | [5]; at 1.2 µM -11% | [5]; at 3.7 µM 23% | [6]; at 1.2 µM -7% | [6]; at 3.7 µM 62% | [8]; at 1.2 µM 3% | [8]; at 3.7 µM 16% | [9]; [17] 65% | [10]; at 1.2 µM 6% | [11]; at 1.2 µM -22% | [11]; at 3.7 µM 35% | [12]; at 1.2 µM -4% | [13]; at 1.2 µM 8% | [13]; at 3.7 µM 45% | [14]; at 1.2 µM -32% | [14]; at 3.7 µM -1%
active: [1]; at 11.0 µM 93% | [1]; at 33.0 µM 95% | [1]; at 100.0 µM 94% | [2]; at 11.0 µM 94% | [2]; at 33.0 µM 98% | [2]; at 100.0 µM 97% | [3]; at 11.0 µM 98% | [3]; at 33.0 µM 98% | [3]; at 100.0 µM 96% | [4]; at 3.7 µM 78% | [4]; at 11.0 µM 98% | [4]; at 33.0 µM 98% | [4]; at 100.0 µM 98% | [5]; [17] 95% | [5]; at 11.0 µM 97% | [5]; at 33.0 µM 97% | [5]; [18] 96% | [5]; at 50.0 µM 91.2% | [5]; at 100.0 µM 96% | [6]; [17] 99% | [6]; at 11.0 µM 98% | [6]; at 33.0 µM 98% | [6]; [18] 99% | [6]; at 50.0 µM 93.1% | [6]; at 100.0 µM 98% | [15]; [17] 99% | [15]; [18] 99% | [15]; at 50.0 µM 93.7% | [8]; at 11.0 µM 77% | [8]; at 33.0 µM 97% | [8]; at 100.0 µM 96% | [9]; [18] 98% | [9]; at 50.0 µM 92.8% | [10]; at 3.7 µM 70% | [10]; [17] 99% | [10]; at 11.0 µM 97% | [10]; at 33.0 µM 97% | [10]; [18] 98% | [10]; at 50.0 µM 92.2% | [10]; at 100.0 µM 95% | [11]; at 11.0 µM 98% | [11]; at 33.0 µM 98% | [11]; at 100.0 µM 98% | [12]; at 3.7 µM 78% | [12]; at 11.0 µM 98% | [12]; at 33.0 µM 98% | [12]; at 100.0 µM 98% | [13]; at 11.0 µM 97% | [13]; at 33.0 µM 98% | [13]; at 100.0 µM 97% | [16]; [17] 98% | [16]; [18] 98% | [16]; at 50.0 µM 91.7% | [14]; at 11.0 µM 92% | [14]; at 33.0 µM 97% | [14]; at 100.0 µM 96%
